Reference: PubChem BioAssay (NCATS)
Several values for one entry are separate records, joined by “and”; a condition that tells them apart may be missing. Equal entries are not always repeated. Records with an inconclusive call do not appear. Activity calls are given as the source filed them. Calls come from the whole dose curve; as a rule, active = well fitted curve in the direction sought with a large enough effect; inconclusive = small, poorly fitted or top-dose-only effect, or another doubt; inactive = no such curve, though single readings can be large; an effect the other way counts as inactive or inconclusive.

Legend:
[1] = biological target: T1, Hexokinase-4 (Homo sapiens) + Glucokinase regulatory protein (Homo sapiens) (UniProt P35557+Q14397); test: qHTS assay for inhibitors of recombinant human GCK-GKRP interaction: Diaphorase-coupled assay (AID 743205)
T1 sequence (P35557 whole entry, looked up): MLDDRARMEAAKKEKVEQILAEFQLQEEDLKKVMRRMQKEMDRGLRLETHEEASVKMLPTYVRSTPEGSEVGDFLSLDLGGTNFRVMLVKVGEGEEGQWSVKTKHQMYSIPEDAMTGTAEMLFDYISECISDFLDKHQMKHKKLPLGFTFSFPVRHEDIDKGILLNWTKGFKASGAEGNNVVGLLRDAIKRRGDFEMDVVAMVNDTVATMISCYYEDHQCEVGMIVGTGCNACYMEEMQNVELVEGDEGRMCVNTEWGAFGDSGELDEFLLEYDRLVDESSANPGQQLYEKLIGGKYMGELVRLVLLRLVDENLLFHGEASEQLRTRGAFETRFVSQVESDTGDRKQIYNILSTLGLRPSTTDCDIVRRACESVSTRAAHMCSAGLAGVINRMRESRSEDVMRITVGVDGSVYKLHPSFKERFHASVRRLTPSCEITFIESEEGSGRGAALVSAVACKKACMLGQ
T1 sequence (Q14397 whole entry, looked up): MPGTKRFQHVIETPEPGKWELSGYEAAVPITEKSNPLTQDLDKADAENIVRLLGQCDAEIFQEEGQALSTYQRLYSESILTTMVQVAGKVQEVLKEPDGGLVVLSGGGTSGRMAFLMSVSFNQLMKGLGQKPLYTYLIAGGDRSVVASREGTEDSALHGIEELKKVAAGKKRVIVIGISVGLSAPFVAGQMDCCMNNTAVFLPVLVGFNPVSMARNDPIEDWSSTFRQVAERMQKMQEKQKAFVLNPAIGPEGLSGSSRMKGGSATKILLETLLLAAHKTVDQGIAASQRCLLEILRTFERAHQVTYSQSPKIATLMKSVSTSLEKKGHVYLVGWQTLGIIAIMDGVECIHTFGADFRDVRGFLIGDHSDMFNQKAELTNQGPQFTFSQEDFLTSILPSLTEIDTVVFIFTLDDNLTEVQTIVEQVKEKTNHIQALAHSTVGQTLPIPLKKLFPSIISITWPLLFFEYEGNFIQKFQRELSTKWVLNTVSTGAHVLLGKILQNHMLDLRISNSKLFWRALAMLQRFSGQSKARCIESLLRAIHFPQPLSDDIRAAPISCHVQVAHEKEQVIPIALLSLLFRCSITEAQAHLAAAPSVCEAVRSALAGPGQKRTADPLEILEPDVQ
Outline: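 GST-GCK (10 nM) with FLAG-GKRP (10 nM), 5 mM glucose and 0.4 mM ATP in pH 7.6 Hepes; compounds preincubated 20 min with substrate. G6PDH/diaphorase coupling converts resazurin to resorufin, read kinetically (ex 525/em 590 nm) for 30 min.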

[2] = biological target: T1, Hexokinase-4 (Homo sapiens) + Glucokinase regulatory protein (Homo sapiens); test: qHTS assay for inhibitors of recombinant human GCK-GKRP interaction: ADP-Glo assay (AID 743206);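 note: plate controls were DMSO plus enzyme for no effect and no enzyme for full effect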
Outline: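 Pin-transferred compounds meet a 15 nM GST-GCK/15 nM FLAG-GKRP/2 uM S6P mix (dispense concentrations). ATP is then added to 0.4 mM final with 5 mM glucose, and the reaction runs 60 min at room temperature. ADP is quantified luminescently.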

[3] = biological target: T1, Hexokinase-4 (Homo sapiens) + Glucokinase regulatory protein (Homo sapiens); test: qHTS assay for inhibitors of recombinant human GCK-GKRP interaction: HTRF assay (AID 743207);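 note: 0% = DMSO with GCK present and -100% = DMSO wells lacking GCK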
Outline: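 GST-GCK and FLAG-GKRP (5 nM each) were combined with 2 uM S6P in pH 7.1 Hepes/MgCl2/KCl/DTT buffer, then compound and anti-FLAG XL665/anti-GST K antibodies were added. After 60 min at room temperature, HTRF 665/615 nm emission was read.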

[4] = qHTS assay for measurement of the activity of small molecule inhibitors on Zika virus induced Caspase-3 activity in human astrocytoma cells (AID 1224859); note: potency is the fitted concentration of half-maximal effect
Outline: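 Inhibition of Zika-induced caspase-3/7 activity: SNB-19 cells, 1 h compound pretreatment, ZIKV 2 FFU/cell for 6 h at 37 C, Caspase-Glo luminescence read-out.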

[5] = qHTS Assay for Identifying Gametocytocidal Compounds (AID 743244); note: potency is the fitted concentration of half-maximal effect;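 for max response: % is set by controls: 0 for no effect and ±100 for the full control effect; actives lower the fluorescent signal which means gametocytes are killed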; settings: P. falciparum 3D7 stage III-V gametocytes, alamarBlue, 72 h; max response: active compounds read low
Outline: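 Using 20,000 stage III–V 3D7 gametocytes per well, compounds were incubated 72 h under 37 °C/5% CO2. Viability was then assessed by 24 h alamarBlue reduction, measured fluorometrically at 525/598 nm.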

[6] = qHTS assay to identify small molecule inhibitors of chordoma cells - UCH-2 (AID 1259356); note: series mostly up to about 46 µM; % is set by controls: 0 for no effect and ±100 for the full control effect
[7] = qHTS assay for cell viability of HEK293 cells (AID 743288); settings: ATP luminescence (CellTiter-Glo), 18 h; max response: active compounds read low; note: % is set by controls: 0 for no effect and ±100 for the full control effect; nearly all actives have a fitted effect of over 50% in size
Outline: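 After 18 h compound exposure at 37 C, parental HEK293 cells (2,000/well) are lysed with CellTiter-Glo and luminescence is read following 30 min at room temperature.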

[8] = qHTS assay for cell viability of the p53RE-bla HCT-116 cell line (AID 743292); note: % is set by controls: 0 for no effect and ±100 for the full control effect; nearly all actives have a fitted effect of over 55% in size
Outline: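 ATP-based luminescent viability (CellTiter-Glo, 30 min RT) after 16 h compound treatment at 37 C of p53RE-bla HCT-116 cells, seeded at 4,000 cells/well and rested 5 h before dosing.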

CC(C)(C)c1ccc(S(=O)(=O)/C=C/C#N)cc1
inactive: outcome [1] | Potency [2] | Potency [3] | Potency [4]

CC(COc1ccc(/C=C/c2ccccc2)cc1)[N+](C)(C)C (centres undefined)
inactive: outcome [1] | Potency [2] | Potency [3] | Potency [4]

CCOC(=O)N1CCN(/[N+]([O-])=N/Oc2ccc([N+](=O)[O-])cc2[N+](=O)[O-])CC1
inactive: outcome [1] | Potency [2] | Potency [3] | Potency [4]

CN=c1nc(-c2ccccc2)n(-c2ccccc2)s1
inactive: outcome [1] | Potency [2] | Potency [3] | Potency [4]

O=C1/C(=C/c2ccsc2)CC/C1=C\c1cccs1
inactive: outcome [1] | Potency [2] | Potency [3] | max response [5] 30.3% | Potency [4]

N#C/C(=C\c1c[nH]c2ccccc12)C(=O)c1ccc(O)c(O)c1
inactive: outcome [1] | Potency [2] | Potency [3] | max response [5] -1.71% | Potency [4]

C[N+](C)(C)CC(=O)[O-]
inactive: outcome [1] | Potency [2] | Potency [3] | Potency [4]

COc1cc2nc(N3CCN(C(=O)OCc4ccccc4)C(C(=O)NC(C)(C)C)C3)nc(N)c2cc1OC (centres undefined)
inactive: outcome [1] | Potency [2] | Potency [3] | Potency [4]

CCCSc1ccc2nc(NC(=O)OC)[nH]c2c1
inactive: max response [5] 0.499% | Potency [4] | Potency [6]

CN(C)c1ccc(/C=C2\C(=O)Nc3ccccc32)cc1
active: Potency [4] 10 µM
inactive: outcome [1] | Potency [2] | Potency [3]

C=CC(=O)c1ccc(CCCCCC)cc1
inactive: outcome [1] | Potency [2] | Potency [3] | max response [5] 6.31% | Potency [4]

O=C(O)c1cc(=O)c2c(Cl)cc(Cl)cc2[nH]1
inactive: outcome [1] | Potency [2] | Potency [3] | max response [5] 14.4% | Potency [4]

C#C[C@]1(O)CC[C@H]2[C@@H]3CCc4cc(O)ccc4[C@H]3CC[C@@]21C
inactive: max response [5] 16.7% | max response [7] -11.3% and -0.854% | Potency [8] | Potency [4] | Potency [6]

O=[N+]([O-])c1ccc(CSc2ncnc3c2ncn3[C@@H]2O[C@H](CO)[C@@H](O)[C@H]2O)cc1
inactive: outcome [1] | Potency [2] | Potency [3] | max response [5] 17.7% | Potency [4]

CNCC[C@H](Oc1ccc(C(F)(F)F)cc1)c1ccccc1
inactive: outcome [1] | Potency [2] | Potency [3] | Potency [4]

CN1CCc2cc(O)c(O)cc2C(c2ccccc2)C1 (centres undefined)
inactive: outcome [1] | Potency [2] | Potency [3] | Potency [4]

CCCCCCCCCCCC(=O)[O][Sn]([CH2]CCC)([CH2]CCC)[O]C(=O)CCCCCCCCCCC
inactive: max response [5] -1.72% | Potency [4] | Potency [6]

Oc1ccc(C2CNCc3sccc32)cc1O (centres undefined)
inactive: outcome [1] | Potency [2] | Potency [3] | Potency [4]

CCCCC/C=C\CC(O)/C=C/c1cccc(CC(O)CCCCO)n1 (centres undefined)
inactive: outcome [1] | Potency [2] | Potency [3] | Potency [4]

CCCCN1CCC(n2c(=O)[nH]c3ccccc32)CC1
inactive: outcome [1] | Potency [2] | Potency [3] | max response [5] 5.22% | Potency [4]

O=P(O)(O)C(Cl)(Cl)P(=O)(O)O
inactive: outcome [1] | Potency [2] | Potency [3] | Potency [4]

CCCCCCCCCCCCCCCCCC(=O)NCC(COP(=O)([O-])OCC[N+](C)(C)C)OCC (centres undefined)
inactive: outcome [1] | Potency [2] | Potency [3] | max response [5] 4.32% | Potency [4]

CCCn1c(=O)c2[nH]c(-c3ccc(OCC(=O)NCCN)cc3)nc2n(CCC)c1=O
inactive: outcome [1] | Potency [2] | Potency [3] | Potency [4]

CCCC1(C)C(C#N)(C#N)C1(C#N)C#N
inactive: outcome [1] | Potency [2] | Potency [3] | Potency [4]
active: Potency [5] 2.24 µM

CC(C)Cc1ccc([C@H](C)C(=O)O)cc1
inactive: outcome [1] | Potency [2] | Potency [3] | max response [5] -6.28% and 20.5% | Potency [4]

C#CCN1C(C)=C(C(=O)OC)C(c2cccc([N+](=O)[O-])c2)C(C(=O)OCC)=C1C (centres undefined)
inactive: outcome [1] | Potency [2] | Potency [3] | Potency [4]

Nc1ncnc2c1ncn2[C@@H]1O[C@H](COP(=O)(O)OP(=O)(O)OP(=O)(O)OP(=O)(O)OC[C@@H]2O[C@H](n3cnc4c(N)ncnc43)[C@@H](O)[C@H]2O)[C@@H](O)[C@H]1O
inactive: outcome [1] | Potency [2] | Potency [3] | max response [5] 11.9% | Potency [4]

O=c1[nH]c2cc(Cl)c(Cl)cc2[nH]c1=O
inactive: outcome [1] | Potency [2] | Potency [3] | Potency [4]

O=C1O/C(=C/Br)CCC1c1cccc2ccccc12 (centres undefined)
inactive: outcome [1] | Potency [2] | Potency [3] | max response [5] 7.23% | Potency [4]

CSc1nc(N)c2ncn([C@@H]3O[C@H](COP(=O)(O)OP(=O)(O)OP(=O)(O)O)[C@@H](O)[C@H]3O)c2n1
inactive: outcome [1] | Potency [2] | Potency [3] | max response [5] 11.9% | Potency [4]

C[N+]1(C)CCC(OC(=O)C(c2ccccc2)c2ccccc2)CC1
inactive: outcome [1] | Potency [2] | Potency [3] | Potency [4]

CC(C)ON([C@@H](C(=O)NO)C(C)C)S(=O)(=O)c1ccc(-c2ccccc2)cc1
inactive: outcome [1] | Potency [2] | Potency [3] | Potency [4]
